Read-out in experiment [1]: C-C motif chemokine 2 (Homo sapiens) (UniProt P13500)
Nature of the experiment: BSK_KF3CT_MCP1: BioMAP Diversity Plus: KF3CT Assay for Monocyte Chemoattractant Protein 1 (MCP1/CCL2) Biomarker Activity (AID 2283073). As to conditions: primary human keratinocytes with fibroblasts; actives raise or lower the signal. In short, it runs like this: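 ELISA readout of MCP-1 after 24 h chemical dosing of a human skin primary co-culture of keratinocytes and foreskin fibroblasts. Activity was fitted in both directions against DMSO.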

Read-out in experiment [2]: Matrix Metallopeptidase 9 (MMP9), MMP9 (gene 4318)
Nature of the experiment: BSK_KF3CT_MMP9: BioMAP Diversity Plus: KF3CT Assay for Matrix Metallopeptidase 9 (MMP9) Biomarker Activity (AID 2283074).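 As to AC50: MMP9 protein level quantified by ELISA in the co-culture.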 To be noted: primary human keratinocytes with fibroblasts; actives raise or lower the signal. In short, it runs like this:
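Human keratinocyte and foreskin fibroblast co-culture exposed to chemicals for 24 h; MMP9 biomarker measured by ELISA, bidirectional fitting relative to DMSO; cytotoxicity tracked by SRB total protein staining in parallel cultures.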

Read-out in experiment [3]: urokinase plasminogen activator (uPA), PLAU (gene 5328)
Nature of the experiment: BSK_KF3CT_uPA: BioMAP Diversity Plus: KF3CT Assay for urokinase plasminogen activator (uPA) Biomarker Activity (AID 2283075). As to conditions: primary human keratinocytes with fibroblasts; actives raise or lower the signal. The method, boiled down:
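Primary human keratinocyte/foreskin fibroblast co-culture exposed to chemical; uPA measured by ELISA at 24 h. Bidirectional fit versus DMSO, with parallel SRB total-protein staining for cytotoxicity.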

Read-out in experiment [4]: CD40, CD40 (gene 958)
The experiment can be described thus: BSK_LPS_CD40: BioMAP Diversity Plus: LPS Assay for CD40 Biomarker Activity (AID 2283076). As to conditions: primary human HUVEC with PBMC; actives raise or lower the signal. The method, boiled down:
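Cells were dosed, incubated 24 h, then assayed for CD40 by ELISA. Gain or loss of signal was analysed relative to DMSO controls. The culture paired human umbilical vein endothelium with peripheral blood mononuclear cells.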

Read-out in experiment [5]: E-selectin (Homo sapiens) (UniProt P16581)
Nature of the experiment: BSK_LPS_Eselectin: BioMAP Diversity Plus: LPS Assay for Eselectin Biomarker Activity (AID 2283077). As to conditions: primary human HUVEC with PBMC; actives raise or lower the signal. In short, it runs like this:
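Primary human vascular co-culture (endothelium plus PBMC) was dosed with chemical, then E-selectin quantified by ELISA at 24 h. Endpoint values derive from bidirectional curve fitting relative to DMSO.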

Read-out in experiment [6]: Interleukin-8 (IL8), CXCL8 (gene 3576)
The experiment can be described thus: BSK_LPS_IL8: BioMAP Diversity Plus: LPS Assay for Interleukin-8 (IL8) Biomarker Activity (AID 2283078). To be noted: primary human HUVEC with PBMC; actives raise or lower the signal. The method, boiled down:
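Readout is IL-8 by ELISA, taken 24 h after compounds were added to LPS-stimulated endothelial/PBMC co-cultures. Both increases and decreases relative to DMSO control were scored through bidirectional fitting.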

Experiment [7] can be described thus: BSK_LPS_SRB: Viability Assessment in the BioMAP Diversity Plus: LPS Assay (AID 2283079).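 Also: total protein by sulforhodamine B absorbance as a cytotoxicity measure; measured one day after compound addition.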 As to conditions: primary human HUVEC with PBMC. In short, it runs like this:
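Readout is SRB absorbance at 560 nm (0.1% stain, TCA-fixed parallel cultures) as a total-protein cytotoxicity measure. Cells: primary human umbilical vein endothelium plus peripheral blood mononuclear cells, 24 h after chemical exposure; DMSO served as baseline.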

Read-out in experiment [8]: Interleukin-1 alpha (IL1a), IL1A (gene 3552)
Nature of the experiment: BSK_LPS_IL1a: BioMAP Diversity Plus: LPS Assay for Interleukin-1 alpha (IL1a) Biomarker Activity (AID 2283080). To be noted: primary human HUVEC with PBMC; actives raise or lower the signal. The method, boiled down:
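ELISA read-out of IL-1 alpha from a human primary vascular co-culture (endothelium plus PBMC) under LPS, sampled 24 hours post-dosing. Activity was fitted in both directions relative to DMSO controls.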

Read-out in experiment [9]: Monocyte Chemoattractant Protein-1 (MCP1), CCL2 (gene 6347)
The experiment can be described thus: BSK_LPS_MCP1: BioMAP Diversity Plus: LPS Assay for Monocyte Chemoattractant Protein-1 (MCP1) Biomarker Activity (AID 2283081). As to conditions: primary human HUVEC with PBMC; actives raise or lower the signal. In short, it runs like this: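 Human endothelial–PBMC co-cultures were dosed with chemical, then LPS-driven MCP-1 levels were quantified by ELISA at 24 h. Activity in either direction was fitted versus DMSO negative control.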

A short description of experiment [10]: BSK_LPS_PGE2: BioMAP Diversity Plus: LPS Assay for Prostaglandin E2 (PGE2) Biomarker Activity (AID 2283082). To be noted: primary human HUVEC with PBMC; actives raise or lower the signal. The method, boiled down:
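HUVEC plus PBMC co-culture stimulated with LPS; secreted PGE2 quantified by ELISA 24 h after chemical dosing. Activity fitted bidirectionally against DMSO as negative control and baseline; parallel SRB total-protein staining served as cytotoxicity check.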

Read-out in experiment [11]: Macrophage colony-stimulating factor (MCSF), CSF1 (gene 1435)
Nature of the experiment: BSK_LPS_MCSF: BioMAP Diversity Plus: LPS Assay for Macrophage colony-stimulating factor (MCSF) Biomarker Activity (AID 2283083). To be noted: primary human HUVEC with PBMC; actives raise or lower the signal. The method, boiled down:
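ELISA readout of M-CSF after 24 h compound exposure in a human endothelial/PBMC co-culture. Activity, in either direction, is fitted relative to DMSO vehicle.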

Read-out in experiment [12]: Tissue Factor, F3 (gene 2152)
Nature of the experiment: BSK_LPS_TissueFactor: BioMAP Diversity Plus: LPS Assay for Tissue Factor Biomarker Activity (AID 2283084). As to conditions: primary human HUVEC with PBMC; actives raise or lower the signal. In short, it runs like this:
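ELISA signal for cell-surface Tissue Factor (CD142) was read 24 h after compound dosing of an LPS-stimulated human endothelial–PBMC primary co-culture. Gain or loss of signal was scored relative to DMSO.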

Read-out in experiment [13]: Tumor necrosis factor (Homo sapiens) (UniProt P01375)
Nature of the experiment: BSK_LPS_TNFa: BioMAP Diversity Plus: LPS Assay for Tumour Necrosis Factor alpha (TNFa) Biomarker Activity (AID 2283085). As to conditions: primary human HUVEC with PBMC; actives raise or lower the signal. The method, boiled down:
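Human umbilical vein endothelial cells co-cultured with PBMC were exposed to test chemical and TNFa measured by ELISA 24 h after dosing. Bidirectional curve fitting was done relative to DMSO as negative control and baseline.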

Read-out in experiment [14]: Vascular cell adhesion molecule 1 (VCAM1), VCAM1 (gene 7412)
The experiment can be described thus: BSK_LPS_VCAM1: BioMAP Diversity Plus: LPS Assay for Vascular cell adhesion molecule 1 (VCAM1) Biomarker Activity (AID 2283086). As to conditions: primary human HUVEC with PBMC; actives raise or lower the signal. In short, it runs like this: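 Human umbilical vein endothelial cells co-cultured with peripheral blood mononuclear cells under LPS stimulation were exposed to test chemical for 24 h. VCAM-1 levels were then measured by ELISA, with bidirectional curve fitting relative to DMSO as negative control and baseline.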

Read-out in a further experiment: CD38, CD38 (gene 952)
Nature of the experiment: BSK_SAg_CD38: BioMAP Diversity Plus: SAg Assay for CD38 Biomarker Activity (AID 2283087). To be noted: primary human HUVEC with PBMC; actives raise or lower the signal. The method, boiled down: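 Fluorescence ELISA of cell-surface CD38 served as the read-out, with either increase or decrease fitted against DMSO controls. Cells were a human umbilical vein endothelium plus PBMC co-culture under SEB/TSST-1 stimulation, measured 24 h after dosing.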

Read-out in experiment [15]: CD40, CD40 (gene 958)
Nature of the experiment: BSK_SAg_CD40: BioMAP Diversity Plus: SAg Assay for CD40 Biomarker Activity (AID 2283088). As to conditions: primary human HUVEC with PBMC; actives raise or lower the signal. In short, it runs like this:
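Compounds were dosed onto a human primary endothelial–PBMC co-culture, and after 24 h CD40 was quantified by ELISA using a fluorescence signal. Activity in either direction was fitted relative to DMSO.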

Read-out in the next experiment: CD69, CD69 (gene 969)
Nature of the experiment: BSK_SAg_CD69: BioMAP Diversity Plus: SAg Assay for CD69 Biomarker Activity (AID 2283089).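 As to AC50: cell surface CD69 protein quantified by ELISA with fluorescence detection.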 To be noted: primary human HUVEC with PBMC; actives raise or lower the signal. The method, boiled down:
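HUVEC co-cultured with PBMC were dosed with chemical, and CD69 was measured by ELISA with fluorescence read-out 24 h later. Bidirectional curve fitting used DMSO as negative control and activity baseline.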

Read-out in experiment [16]: Monocyte Chemoattractant Protein-1 (MCP1), CCL2 (gene 6347)
Nature of the experiment: BSK_SAg_MCP1: BioMAP Diversity Plus: SAg Assay for Monocyte Chemoattractant Protein-1 (MCP1) Biomarker Activity (AID 2283090). As to conditions: primary human HUVEC with PBMC; actives raise or lower the signal. The method, boiled down: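 MCP-1 levels in the endothelial–PBMC SAg co-culture were quantified by ELISA at 24 h post-dosing; both increases and decreases versus DMSO scored. Cytotoxicity monitored by SRB total protein in parallel cultures.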

Read-out in experiment [17]: E-selectin (Homo sapiens) (UniProt P16581)
The experiment can be described thus: BSK_SAg_Eselectin: BioMAP Diversity Plus: SAg Assay for Eselectin Biomarker Activity (AID 2283091). As to conditions: primary human HUVEC with PBMC; actives raise or lower the signal. The method, boiled down: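 Co-culture: HUVEC + PBMC. Dose compound; 24 h. ELISA for E-selectin. Bidirectional fit vs DMSO.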

Read-out in experiment [18]: Monokine induced gamma interferon (MIG), CXCL9 (gene 4283)
The experiment can be described thus: BSK_SAg_MIG: BioMAP Diversity Plus: SAg Assay for Monokine induced gamma interferon (MIG) Biomarker Activity (AID 2283092). As to conditions: primary human HUVEC with PBMC; actives raise or lower the signal. The method, boiled down: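 HUVEC plus human PBMC co-culture, chemicals dosed and MIG (CXCL9) quantified by ELISA at 24 h. Bidirectional curve fitting against DMSO as negative control and baseline, so both gain and loss of signal count as activity.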

For three compounds, outcome and AC50 results are on record in PubChem BioAssay (EPA / NIEHS).

The source made the active and inactive calls. The calls were made as follows: active = hit-call score of the fitted dose curve at least 0.9, where 1 is the maximum; inactive = score below 0.9.

E-selectin (Homo sapiens), sequence (P16581 whole entry, looked up): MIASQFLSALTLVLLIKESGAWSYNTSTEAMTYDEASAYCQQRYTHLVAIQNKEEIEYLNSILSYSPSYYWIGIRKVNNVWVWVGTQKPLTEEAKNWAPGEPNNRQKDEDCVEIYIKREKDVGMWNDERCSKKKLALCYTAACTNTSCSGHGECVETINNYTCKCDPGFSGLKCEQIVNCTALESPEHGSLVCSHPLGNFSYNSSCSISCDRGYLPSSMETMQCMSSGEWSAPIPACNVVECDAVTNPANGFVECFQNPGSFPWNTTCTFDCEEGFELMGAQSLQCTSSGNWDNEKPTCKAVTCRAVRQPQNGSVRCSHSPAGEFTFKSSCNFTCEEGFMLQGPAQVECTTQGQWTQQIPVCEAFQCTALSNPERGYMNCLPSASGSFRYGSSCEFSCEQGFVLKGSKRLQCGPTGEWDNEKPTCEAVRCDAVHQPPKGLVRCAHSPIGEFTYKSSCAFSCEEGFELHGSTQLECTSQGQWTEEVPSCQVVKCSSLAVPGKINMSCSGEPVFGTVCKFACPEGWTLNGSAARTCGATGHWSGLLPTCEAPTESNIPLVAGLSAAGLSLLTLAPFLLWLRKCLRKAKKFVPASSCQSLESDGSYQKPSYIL
Tumor necrosis factor (Homo sapiens), sequence (P01375 whole entry, looked up): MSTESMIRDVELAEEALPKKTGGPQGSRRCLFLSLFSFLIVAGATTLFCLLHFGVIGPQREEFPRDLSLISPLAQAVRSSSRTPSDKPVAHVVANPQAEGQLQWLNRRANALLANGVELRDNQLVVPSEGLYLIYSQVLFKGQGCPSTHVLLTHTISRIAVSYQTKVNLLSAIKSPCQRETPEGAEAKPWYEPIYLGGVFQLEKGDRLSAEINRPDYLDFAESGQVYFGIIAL

Turning to `C=CC(Cl)CCl` (centres undefined), the outcome is “inactive” in [1]; “inactive” in experiment [2]; “inactive” in the experiment with CD40, CD40 (gene 958) [4]; “inactive” in experiment [5]; “inactive” in [6]; “inactive” in experiment [7]. The result in [8], in experiment [9], in [10], in experiment [11], in experiment [12] and in [13] was inactive. Further, the outcome was “inactive” in [14]; “inactive” in the experiment with CD38, CD38 (gene 952); “inactive” with CD69, CD69 (gene 969); “inactive” in experiment [16]; “inactive” in experiment [17]; “inactive” in experiment [18]. Also, the concentration at half-maximal activity (AC50) was 16.9 nM (active) in experiment [3] and 478 nM (active) with CD40, CD40 (gene 958) [15].
As to `Cc1cc(Cl)ccc1OC(C)C(=O)O` (centres undefined), the outcome in experiment [1] was “inactive”; in experiment [2] it was “inactive”; in [3], “inactive”; with CD40, CD40 (gene 958) [4], “inactive”; in experiment [5] it was “inactive”; in experiment [6] it was “inactive”. In addition, the result in experiment [7], in experiment [8], in [9], in experiment [10], in experiment [11] and in experiment [12] was inactive. Also, the outcome in [14] was “inactive”; in the experiment with CD38, CD38 (gene 952), “inactive”; in the experiment with CD40, CD40 (gene 958) [15], “inactive”; in the experiment with CD69, CD69 (gene 969), “inactive”; in experiment [16], “inactive”; in experiment [17] it was “inactive”. For the same compound, the outcome in [18] was inactive.
Turning to `CC(C)(C)c1cc([N+](=O)[O-])cc(C(C)(C)C)c1O`, the half-maximal activity concentration (AC50) in [1] is 30700 nM (active); in experiment [2], 11300 nM (active); in the experiment with CD40, CD40 (gene 958) [4], 492 nM (active); in [5], 345 nM (active); in experiment [7], 683 nM (active); in experiment [11] it was 452 nM (active). Also, the AC50 with CD38, CD38 (gene 952) is 332 nM (active); in the experiment with CD40, CD40 (gene 958) [15], 474 nM (active); in the experiment with CD69, CD69 (gene 969), 322 nM (active); in [16], 458 nM (active); in experiment [17], 219 nM (active). The outcome in experiment [3], in experiment [6], in experiment [8], in experiment [9], in experiment [10] and in [12] was inactive. Also, the result in experiment [13], in [14] and in [18] was inactive.
